{"source": "PubChem BioAssay AID651601", "about": "(Sanford-Burnham Center for Chemical Genomics, 2012)", "target": "C-X-C chemokine receptor type 6 (Homo sapiens) (UniProt O00574)", "sequence (O00574 whole entry, looked up)": "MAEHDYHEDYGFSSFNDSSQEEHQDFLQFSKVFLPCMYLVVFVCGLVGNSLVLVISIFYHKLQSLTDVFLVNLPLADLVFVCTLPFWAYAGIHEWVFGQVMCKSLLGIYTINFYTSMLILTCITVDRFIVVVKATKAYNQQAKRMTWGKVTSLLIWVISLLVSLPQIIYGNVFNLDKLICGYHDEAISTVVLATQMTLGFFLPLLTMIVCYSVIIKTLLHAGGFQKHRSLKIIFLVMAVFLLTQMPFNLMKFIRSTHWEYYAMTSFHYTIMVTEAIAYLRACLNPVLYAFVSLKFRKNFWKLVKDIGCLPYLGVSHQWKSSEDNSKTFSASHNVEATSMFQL", "test": "antagonist selectivity across CCR6, CXCR5 and CXCR6 – cell-based, CHO-K1 PathHunter beta-arrestin, luminescence, selectivity assay for CXCR6 antagonist project, profiling panel (AID 651601)", "conditions": "antagonist mode, mean of runs", "note": "Active and inactive are the calls of the source.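 How the source made its calls: active means CXCR6 mean IC50 below 15 µM, and neither CCR6 nor CXCR5 mean IC50 under five times that; inactive means the rest.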"}
{"compound": "COc1cccc(C(=O)NC2CC3CCCC(C2)N3CC(=O)Nc2ccc(N(C)C)cc2)c1", "note": "(stereo unspecified)", "values": [{"measurement": "outcome", "result": "inactive"}]}
{"compound": "O=C(CN1C2CCCC1CC(NC(=O)c1ccccc1)C2)Nc1ccccc1", "note": "(stereo unspecified)", "values": [{"measurement": "outcome", "result": "inactive"}]}
{"compound": "O=C(CN1C2CCCC1CC(NC(=O)c1ccccc1)C2)Nc1ccccc1C(F)(F)F", "note": "(stereo unspecified)", "values": [{"measurement": "outcome", "result": "inactive"}]}
{"compound": "COc1cccc(C(=O)NC2CC3CCCC(C2)N3CC(=O)Nc2ccccc2C(F)(F)F)c1", "note": "(stereo unspecified)", "values": [{"measurement": "outcome", "result": "inactive"}]}
{"compound": "COc1cc(C(=O)NC2CC3CCCC(C2)N3CC(=O)Nc2ccccc2)cc(OC)c1OC", "note": "(stereo unspecified)", "values": [{"measurement": "outcome", "result": "active"}]}
{"compound": "CN(C)c1ccc(NC(=O)CN2C3CCCC2CC(NC(=O)c2ccccc2)C3)cc1", "note": "(stereo unspecified)", "values": [{"measurement": "outcome", "result": "inactive"}]}
